# Structures can show the parent of a compound that is named as a salt. A number with no mark means an inactive call.
# Test system: NCI-H1688
# Experiment: inhibition of cell viability relative to untreated control (fraction); higher = stronger growth inhibition, active = 0.5 or more
# Conditions: 30 µM; 24 h
# Summary of the method: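 NCI-H1688 small cell lung cancer cells were plated in 96-well plates at 3 × 10^3 cells/well, and 24 h later they were exposed to a natural compound library (TargetMol) at 30 µM for 24 h at 37°C with 5% CO2. Viability was measured in triplicate using Cell Counting Kit-8, read as absorbance at 450 nm. Inhibition of cell viability is given as a fraction, calculated from viability normalised to untreated cells.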
row,SMILES,inhibition of cell viability
1,Nc1nc(=O)c2nc(CNc3ccc(C(=O)N[C@@H](CCC(=O)O)C(=O)O)cc3)cnc2[nH]1 [Folic acid],-0.206
2,N[C@H]1C(O)O[C@H](CO)[C@@H](O)[C@@H]1O (stereo partly specified) [Glucosamine],-0.173
3,C[N+](C)(C)CC(O)CC(=O)[O-] (racemic) [DL-Carnitine],0.00503
4,C[n+]1cccc(C(=O)[O-])c1 [Trigonelline],-0.0163
5,O=C1c2ccccc2C(=O)c2c1ccc(O)c2O [Alizarin],0.344
6,Nc1ncnc2c1ncn2[C@@H]1O[C@H](CO)C[C@H]1O [Cordycepin],-0.154
7,C[C@@H]1O[C@@H](OC[C@H]2O[C@@H](Oc3c(-c4ccc(O)c(O)c4)oc4cc(O)cc(O)c4c3=O)[C@H](O)[C@@H](O)[C@@H]2O)[C@H](O)[C@H](O)[C@H]1O [Rutin],0.272
8,C[C@@H]1O[C@@H](O[C@H]2[C@H](Oc3cc(O)c4c(c3)O[C@H](c3ccc(O)cc3)CC4=O)O[C@H](CO)[C@@H](O)[C@@H]2O)[C@H](O)[C@H](O)[C@H]1O [Naringin],0.06
9,CC(C)=CCC[C@](C)(O[C@@H]1O[C@H](CO)[C@@H](O)[C@H](O)[C@H]1O)[C@H]1CC[C@]2(C)[C@@H]1[C@H](O)C[C@@H]1[C@@]3(C)CC[C@H](O)C(C)(C)[C@@H]3[C@@H](O[C@@H]3O[C@H](CO)[C@@H](O)[C@H](O)[C@H]3O[C@@H]3O[C@@H](C)[C@H](O)[C@@H](O)[C@H]3O)C[C@]12C [Ginsenoside Re],-0.0285
10,CC(=O)O[C@@]12CO[C@@H]1C[C@H](O)[C@@]1(C)C(=O)[C@H](O)C3=C(C)[C@@H](OC(=O)[C@H](O)[C@@H](NC(=O)OC(C)(C)C)c4ccccc4)C[C@@](O)([C@@H](OC(=O)c4ccccc4)[C@H]21)C3(C)C [Docetaxel trihydrate],0.635 (active)
11,CC(C)=C1C/C=C(\C)CC/C=C(\C)CC1=O [Germacrone],0.245
12,O=C1O[C@H]([C@@H](O)CO)C(O)=C1OP(=O)(O)O [Sodium L-ascorbyl-2-phosphate],0.0357
13,CCc1c2c(nc3ccc(OC(=O)N4CCC(N5CCCCC5)CC4)cc13)-c1cc3c(c(=O)n1C2)COC(=O)[C@]3(O)CC [Irinotecan hydrochloride trihydrate],0.311
14,COc1cc(C(=O)O)cc(OC)c1O [Syringic acid],0.0408
15,CC[C@H](C)[C@H](N)C1=N[C@H](C(=O)N[C@@H](CC(C)C)C(=O)N[C@H](CCC(=O)O)C(=O)N[C@H](C(=O)N[C@H]2CCCCNC(=O)[C@H](CC(N)=O)NC(=O)[C@@H](CC(=O)O)NC(=O)[C@H](Cc3cnc[nH]3)NC(=O)[C@@H](Cc3ccccc3)NC(=O)[C@H]([C@@H](C)CC)NC(=O)[C@@H](CCCN)NC2=O)[C@@H](C)CC)CS1 [Bacitracin],-0.0913
16,CC1(C)C(O[C@@H]2OC[C@@H](O)[C@H](O)[C@H]2O)CC[C@]23CC24CC[C@]2(C)[C@@H]([C@@]5(C)CC[C@@H](C(C)(C)O)O5)[C@H](O)C[C@@]2(C)C4C[C@@H](O[C@@H]2O[C@H](CO)[C@@H](O)[C@H](O)[C@H]2O)C13 (stereo partly specified) [Astragaloside IV],-0.0383
17,NC1C(O)O[C@H](CO)C(O[C@@H]2O[C@H](CO)C(O[C@@H]3O[C@H](CO)[C@@H](O)[C@H](O)[C@H]3N)[C@H](O)C2N)C1O (stereo partly specified) [Chitosan],0.266
18,Oc1cc(O)c2c(c1)O[C@H](c1ccc(O)c(O)c1)[C@H](O)C2 [Epicatechin],0.0727
19,CC(=O)Oc1cc(C)c(OC(C)=O)c2ccccc12 [Menadiol Diacetate],0.384
20,COc1cc(CO)ccc1O [Vanillyl Alcohol],-0.235
21,CC1(C)C2CC[C@@]3(C)[C@@H](C(=O)C=C4[C@@H]5C[C@](C)(C(=O)O)CC[C@@]5(C)CC[C@@]43C)[C@]2(C)CC[C@H]1O (stereo partly specified) [Glycyrrhetinic acid(Enoxolone)],-0.198
22,C[C@H]1O[C@@H](O[C@H]2[C@@H](O)C[C@H](O[C@H]3[C@@H](O)C[C@H](O[C@H]4CC[C@@]5(C)[C@H](CC[C@@H]6[C@@H]5C[C@@H](O)[C@]5(C)[C@@H](C7=CC(=O)OC7)CC[C@]65O)C4)O[C@@H]3C)O[C@@H]2C)C[C@H](O)[C@@H]1O [Digoxin],0.995 (active)
23,C/C1=C2N=C(/C=C3N=C(/C(C)=C4\[N-]C(C(CC(N)=O)C4(C)CCC(=O)NCC(C)OP(=O)([O-])OC4C(CO)OC(n5cnc6cc(C)c(C)cc65)C4O)C4(C)N=C1C(CCC(N)=O)C4(C)CC(N)=O)C(CCC(N)=O)C\3(C)C)C(CCC(N)=O)C/2(C)CC(N)=O.[CH3-].[Co+3] (stereo unspecified) [Methylcobalamin],0.0835
24,NC[C@H]1O[C@H](O[C@H]2[C@H](O)[C@@H](O[C@H]3O[C@H](CO)[C@@H](O)[C@H](N)[C@H]3O)[C@H](N)C[C@@H]2N)[C@H](N)C[C@@H]1O [Tobramycin],-0.0866
25,CC(=O)OCC(=O)[C@@]1(O)CC[C@H]2[C@@H]3CCC4=CC(=O)C=C[C@]4(C)[C@@]3(Cl)[C@@H](Cl)C[C@@]21C [Dichlorisone Acetate],-0.129
26,O=C(OC[C@H]1O[C@@H](OC(=O)c2cc(O)c(O)c(OC(=O)c3cc(O)c(O)c(O)c3)c2)[C@H](OC(=O)c2cc(O)c(O)c(OC(=O)c3cc(O)c(O)c(O)c3)c2)[C@@H](OC(=O)c2cc(O)c(O)c(OC(=O)c3cc(O)c(O)c(O)c3)c2)[C@@H]1OC(=O)c1cc(O)c(O)c(OC(=O)c2cc(O)c(O)c(O)c2)c1)c1cc(O)c(O)c(OC(=O)c2cc(O)c(O)c(O)c2)c1 [Glycerite],0.821 (active)

# Reference: the supplement of paper PMC11634586
